High-throughput results: PubChem, National Center for Advancing Translational Sciences (NCATS)
Sm TGR block = blocks Schistosoma mansoni thioredoxin glutathione reductase | purified TGR, DTNB reduction, TNB absorbance 405 nm | Potency, µM (doses to about 114 µM), usual class: inhibitors | 360,000 tested, 3% active | AID 485364 | Q962Y6; note: nearly all actives have a fitted effect of over 60% in size
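TGR 20 nM + NADPH 100 uM (dispensed conc.), cpd preinc 15 min RT; start with NADPH (500 uM addition) then DTNB (15 mM addition). Kinetic TNB absorbance, 405 nm filter. Four-parameter Hill fit across titration.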
HCMV inh = human cytomegalovirus inhibition | HFF cells, HCMV-luciferase reporter, 72 h; active compounds read low | activity change, negative = inhibition, % at 57.5 µM | 410,000 tested, 4.5% active | AID 1259415; in the data active = activity change below about -60%; inconclusive = no clear call, values can overlap the other calls; inactive = above about -39%
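Screen run at 2 compound doses on HFFs infected with reporter HCMV, MOI 1 PFU/cell. Luciferase activity from cell lysates at 72 h post infection gave inhibition relative to buffer-only and Salinomycin wells.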
Pf growth 96h = inhibits malaria parasite growth, 96 h; P. falciparum luciferase reporter growth, 96 h; Potency, µM (doses to about 28.7 µM), hits mostly inhibitors; AID 504834; 320,000 tested, 6.9% active
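Erythrocytes infected with luciferase-expressing P. falciparum were dispensed at 2% hematocrit and 0.05% parasitemia (final), then incubated with compounds 96 hours at 37 C in 5% CO2. Luminescence after detection reagent addition reported growth.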
FBPA Giardia inh = Giardia lamblia aldolase inhibition; purified Giardia FBPA; Potency, µM (highest dose often 59.6 µM), actives largely listed as inhibitors; 290,000 tested, 0.71% active; note: nearly all actives have a fitted effect of over 55% in size
Target sequence (A8B2U2 whole entry, looked up): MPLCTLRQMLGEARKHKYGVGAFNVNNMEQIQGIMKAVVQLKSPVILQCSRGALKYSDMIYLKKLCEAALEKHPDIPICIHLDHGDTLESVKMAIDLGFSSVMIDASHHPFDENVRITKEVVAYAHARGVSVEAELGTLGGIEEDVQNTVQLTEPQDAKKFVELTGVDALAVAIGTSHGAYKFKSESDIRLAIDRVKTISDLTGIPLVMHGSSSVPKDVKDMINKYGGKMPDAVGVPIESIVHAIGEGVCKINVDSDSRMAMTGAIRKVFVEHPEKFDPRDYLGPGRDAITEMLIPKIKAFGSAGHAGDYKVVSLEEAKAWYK
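Giardia FBPA (40 nM reagent) was preincubated 10 min at RT with compound (up to 57.5 uM final), then substrate plus GAPDH/TPI/NAD/arsenate coupling system with diaphorase/resazurin was added; resorufin fluorescence (525/598 nm) was read after 20 min.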
Pf growth 48h = inhibits P. falciparum growth in the first generation, 48 h. Potency, µM (highest dose often 28.7 µM), usual class: inhibitors. 310,000 tested, 5.9% active. AID 504832. P. falciparum luciferase growth in erythrocytes, 48 h
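First compound was added to culture medium, then infected red cells at 0.1% parasitemia and 2% hematocrit (final). After incubation at 37 C under 5% CO2, luciferase detection reagent was dispensed and light output recorded.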
Large screens that a line does not name were inactive. The list is not random: actives were taken first. Their share in the collection is about 14%. Unless noted, calls come from the whole dose curve; as a rule, active = well fitted curve in the direction sought with a large enough effect; inconclusive = small, poorly fitted or top-dose-only effect, or another doubt; inactive = no such curve, though single readings can be large; an effect the other way counts as inactive or inconclusive.

CCNC(=S)Nc1scc(-c2ccccc2)c1C(=O)OCC	none
COc1ccc(OCC(=O)Nc2nc3c(s2)CCCC3)cc1	HCMV inh inconclusive (no result: FBPA Giardia inh)
Cc1ccc(CN(C(=O)c2csnn2)C(C(=O)NC2CCCC2)c2ccccn2)cc1 (stereo not drawn)	Pf growth 48h inconclusive
c1ccc(Oc2c3ccccc3nc3ccccc23)cc1	Sm TGR block 5µM, Pf growth 96h inconclusive, Pf growth 48h 7.4µM (no result: HCMV inh)
CSc1ccccc1C(=O)C1CCCN(C(=O)c2cccc(Cn3cccn3)c2)C1 (stereo not drawn)	none (no result: Sm TGR block, Pf growth 96h, FBPA Giardia inh, Pf growth 48h)
COc1ccc(CN2C(=O)/C(=C/c3ccc(-c4ccc(Cl)c(C(=O)O)c4)o3)SC2=S)cc1	Sm TGR block inconclusive (no result: HCMV inh)
Cc1ccc(NC(=O)CC2OC(=O)c3ccccc32)cc1S(=O)(=O)N1CCCCCC1 (stereo not drawn)	Sm TGR block 25µM, Pf growth 96h inconclusive, Pf growth 48h 8.3µM (no result: FBPA Giardia inh)
CC1CN(C(=O)c2scc3c2OCCO3)CC(C)O1 (stereo not drawn)	none
O=C(Nc1ccc(Cl)cc1)C1CCCN(c2ncnc3c2nc2n3CCCCC2)C1 (stereo not drawn)	HCMV inh inconclusive, Pf growth 96h inconclusive, Pf growth 48h inconclusive
CCC(C)(C)NC(=O)C(c1ccc(OC)cc1)N(C(=O)CCC(=O)Nc1cc(C)on1)c1ccccc1F (stereo not drawn)	Pf growth 96h inconclusive, Pf growth 48h inconclusive
CC(C)c1ccc(S(=O)(=O)/N=C2/C=CC(=O)c3ccccc32)cc1	Sm TGR block 8.9µM, FBPA Giardia inh 14µM, Pf growth 48h 8.3µM (no result: HCMV inh)
O=C(CCCN1C(=O)c2ccccc2C1=O)N1CCCCC1	Pf growth 96h 5.2µM
CC(=O)Nc1ccc(NC(=O)C(=O)c2cn(CC(=O)N3CCCCC3)c3ccccc23)cc1	Pf growth 96h inconclusive, Pf growth 48h inconclusive
CCC(C)C(=O)Nc1nc(C)c(-c2csc(Nc3ccc(Cl)cc3)n2)s1 (stereo not drawn)	HCMV inh -90, Pf growth 96h 9.3µM, Pf growth 48h 13µM
CC1Sc2ccc(S(=O)(=O)N3CCN(c4cccc(Cl)c4)CC3)cc2NC1=O (stereo not drawn)	Pf growth 96h 12µM (no result: FBPA Giardia inh)
CCN(CC)CC(O)COCCC12CC3CC(CC(C3)C1)C2 (stereo not drawn)	HCMV inh inconclusive, Pf growth 96h inconclusive (no result: Pf growth 48h)
CCOC(=O)C1C(=O)CC(C)(O)C(C(=O)OCC)C1c1ccc(OCC)cc1 (stereo not drawn)	none
CC[C@@]12C(=O)N(c3ccc(OC)cc3)C(=O)N1[C@H](c1cccc(C)c1)[C@@H]1C(=O)N(Cc3ccccc3)C(=O)[C@@H]12	Pf growth 96h 13µM, Pf growth 48h inconclusive (no result: HCMV inh)
NC1(C(=O)O)CSSC1	HCMV inh -79.8 (no result: Sm TGR block, Pf growth 96h, FBPA Giardia inh, Pf growth 48h)
O=C(NCC1CCCO1)c1ccc2c(=O)n(CC3CCCO3)c(=S)[nH]c2c1 (stereo not drawn)	Pf growth 96h inconclusive
Cc1ccc2nc3c(cc(C#N)c(=O)n3-c3nnc(SCc4ccccc4)s3)c(=O)n2c1	none (no result: Pf growth 96h, FBPA Giardia inh, Pf growth 48h)
COc1cccc2c1OC[C@@H](CO)[C@H]2N(C)C(=O)Nc1ccc(Cl)cc1Cl	HCMV inh -62
COc1ccc(CCCNC(=O)C2(C)Cc3c(-c4ccc(C(N)=O)cc4)ccnc3O2)cc1 (stereo not drawn)	none (no result: Sm TGR block, Pf growth 96h, FBPA Giardia inh, Pf growth 48h)
O=C(O)CCc1ccc(-c2cccs2)n1CCC(=O)O	Sm TGR block 7.1µM, Pf growth 96h inconclusive
OCc1cc(C(O)CNCCCCCCOCCCCc2ccccc2)ccc1O (stereo not drawn)	HCMV inh -60, Pf growth 96h 12µM, Pf growth 48h 13µM
O=C(c1ccco1)N1CCN(C(=O)c2ccc(CS(=O)c3cccc(Cl)c3)o2)CC1 (stereo not drawn)	Sm TGR block inconclusive, Pf growth 96h inconclusive (no result: FBPA Giardia inh)
CC1(C)CC(=O)C(C=NCCN2CCOCC2)=C(O)C1	Sm TGR block inconclusive
OC(CNCc1cccc(Br)c1)c1ccccc1 (stereo not drawn)	Pf growth 96h 10µM, Pf growth 48h 3.7µM (no result: Sm TGR block)
COC(=O)c1ccc2c(c1)C(NC(C)=O)CCc1cc(OC)c(OC)c(OC)c1-2 (stereo not drawn)	HCMV inh -80.7 (no result: Sm TGR block, Pf growth 96h, FBPA Giardia inh, Pf growth 48h)
COc1ccc(Cl)cc1N(CC(=O)N1CCCC1)S(=O)(=O)c1ccc(C)cc1	Pf growth 96h inconclusive
CC(C)(C)c1ccc(S(=O)(=O)NC(=O)C2(C)CCN2C(=O)Cc2ccccc2Cl)cc1 (stereo not drawn)	none (no result: Sm TGR block, Pf growth 96h, FBPA Giardia inh, Pf growth 48h)
COc1ccc2c(c1)C(C)CC(C)(C)N2C(=O)CSc1nc2ccccc2s1 (stereo not drawn)	Pf growth 96h 10µM, Pf growth 48h inconclusive
COC(=O)[C@@]1(Cc2ccc(OC)cc2)[C@H]2c3cc(C(=O)N(C)C)n(Cc4ccc(C(F)(F)F)nc4)c3C[C@H]2CN1C(=O)c1ccccc1	none (no result: Sm TGR block, HCMV inh, Pf growth 96h, Pf growth 48h)
C#Cc1ccc([C@@H]2C=C(C(=O)N3CCN(Cc4ccc5c(c4)OCO5)CC3)O[C@H](OCCCCO)C2)cc1	Sm TGR block inconclusive, Pf growth 96h 12µM, Pf growth 48h inconclusive
CC(=O)c1nnn(-c2ccc(C)cc2Cl)c1C	none (no result: Pf growth 96h, FBPA Giardia inh, Pf growth 48h)
COC(=O)c1sc(N2C(=O)C(=O)/C(=C(/O)c3ccc(C)cc3)C2c2ccco2)nc1C (stereo not drawn)	Sm TGR block 7.08µM (no result: HCMV inh)
Cc1cc(NC(=O)CSc2nc3ccccc3[nH]2)no1	none
O=C(Nc1nc(-c2ccc(F)cc2)cs1)c1ccc(N2C(=O)CCC2=O)cc1	none
COc1ccc(-c2[nH]nc3oc(=O)cc(C)c23)cc1	Pf growth 96h 8.28µM
CCCn1c(NCc2cccc(OC)c2O)nc2ccccc21	Pf growth 48h 12µM
CCCSC1=C(C#N)C(c2cccnc2)C(C(=O)OCC)=C(c2ccccc2)N1 (stereo not drawn)	Pf growth 96h inconclusive, Pf growth 48h inconclusive (no result: FBPA Giardia inh)
Cc1cccc(Cn2nc(C(C)(C)C)cc2C(=O)Nc2ccc(F)cc2)c1	HCMV inh -93, Pf growth 96h 9.3µM, Pf growth 48h 10µM
CCOC(=O)C1=C(C)N(C)C(=O)NC1c1cc2c(cc1[N+](=O)[O-])OCO2 (stereo not drawn)	none
CCc1cccc(NC(=O)C2CCCN2S(=O)(=O)c2ccc3c(c2)CC(C)N3C(C)=O)c1 (stereo not drawn)	Pf growth 96h inconclusive, Pf growth 48h 12µM
Cn1c(=O)c2c(nc(N3CCN(c4ccccn4)CC3)n2Cc2ccccc2Cl)n(C)c1=O	Pf growth 96h 13.1µM, Pf growth 48h 9.28µM
COc1ccc(CN2C(=O)C(CC(C)C)Nc3ncnc(N4CCOCC4)c32)cc1 (stereo not drawn)	Pf growth 96h inconclusive, Pf growth 48h inconclusive (no result: FBPA Giardia inh)
Nc1cccc(O)c1	Sm TGR block 7.1µM, Pf growth 96h inconclusive (no result: FBPA Giardia inh)
CCCCOc1cccc(C(=O)Nc2ccc(NC(=O)c3cccs3)cc2)c1	HCMV inh -89, Pf growth 96h 4.7µM
O=C(CCCCn1c(=O)c2ccccc2n(CC(=O)Nc2ccc(F)cc2F)c1=O)NCCc1ccccc1	none (no result: Pf growth 96h, FBPA Giardia inh, Pf growth 48h)
Cc1cc(Br)ccc1NC(=S)NCCc1ccccc1	HCMV inh -66, Pf growth 96h 12µM (no result: FBPA Giardia inh)
COCCn1c(=O)[nH]c2cc(C(=O)N3CCN(c4ccc(Cl)cc4)CC3)ccc2c1=O	none
